The source of these data is PubChem BioAssay (Tox21).

A number with no mark means an inactive call. Activity calls are given as the source filed them. Calls come from the whole dose curve; as a rule, active = well fitted curve in the direction sought with a large enough effect in the repeat runs; inconclusive = weak or mixed curves; inactive = flat fitted curve, though single readings scatter.
% is set by controls: 0 for no effect and ±100 for the full control effect.

This test in a line: qHTS assay to test for compound auto fluorescence at 535 nm (green) in HepG2 cell free culture (AID 720686). As to conditions: Cell-free medium, green autofluorescence 485/535 nm; series mostly up to 91.3 µM; fluorescence, % of fluorescein control: at the top concentration. From the text:
U.S. Tox21 Program National Center for Advancing Translational Sciences [NCATS] NIH Chemical Genomics Center [NCGC] U.S. Environmental Protection Agency [EPA] National Institutes of Environmental Health Sciences [NIEHS] National Toxicology Program [NTP] U.S. Food and Drug Administration [FDA] Tox21 Assay Overview: Compound auto fluorescence often interferes with screening of the compound library against various biological targets and signaling pathways. Some of these compounds may have fluorophoric properties. Such properties may interfere with the assay outputs resulting in false positives and/or negatives. To decrease such complications and ensure the compound activities are relevant in terms of biological response, the Tox21 10K compound library was screened for auto fluorescence. From the fluorophores used as reporter signals in our screening assays, the auto fluorescence equivalencies of compounds against three fluorophores have been evaluated: Triamterene, Fluorescein and Rose Bengal sodium for blue, green and red fluorescence, respectively. The fluorescence intensities were measured using Excitation/Emission wavelengths at 405/460nm, 485/535nm and 540/590nm for blue, green and red labels, respectively. This assay includes the green fluorescence data.
Tox21 Assay Protocol Summary: 5 uL of culture medium (MEM containing 10% FBS) per well was dispensed into black wall/clear bottom 1536-well plates using a Multidrop Combi Dispenser (ThermoFisher Scientific, Waltham, MA). After 23 nL compound or DMSO vehicle was transferred into assay plate by a pintool work station (Kalypsys, San Diego, CA), fluorescence intensities in the assay plates were measured by an Envision (PerkinElmer, Shelton, CT) plate reader using three labels for measuring blue, green and red fluorescence at […] 460, 535 and 590nm respectively.
On the technique in general: qHTS replaces the single test concentration by a dilution series.
For the compound `NC(=O)CI`, the “fluorescence, % of fluorescein control” value was 0.0128%. Same read-out and setting: as for `NC(=O)C(Cl)(Cl)Cl`, the figure is 0.082%. The same measure, in the same setting: as for `CCCN(CCC)c1c([N+](=O)[O-])cc(S(C)(=O)=O)cc1[N+](=O)[O-]`, the figure is 0.0418%; as for `CN1[C@@H]2CC[C@H]1CC(OC(=O)c1cc(Cl)cc(Cl)c1)C2` (stereo not given in full), 0.0172% [at 46 µM]. On the same count and under the same terms, as for `Nc1nc(N)nc(N)n1`, the figure is 0.0128%; as for `O=S1(=O)OC(c2cc(Br)c(O)c(Br)c2)(c2cc(Br)c(O)c(Br)c2)c2ccccc21`, 0.299%; as for `C=COC(C)=O`, 0.0306% [at 95.7 µM]. As for `O=C1CN=C(c2ccccc2)c2cc(Cl)ccc2N1CC1CC1`, the result was inactive. On to `ClP(Cl)(Cl)(Cl)Cl`, for which the “fluorescence, % of fluorescein control” value is 0.133%. Regarding `CN1C(=O)C(O)N=C(c2ccccc2)c2cc(Cl)ccc21` (stereo not given), the compound was called inactive. Still for that read-out and setting: next, `O=[N+]([O-])C(Br)(CO)CO`: “inactive”. Consider `COC1=CC(=O)O[C@@H](CCc2ccccc2)C1`, for which the “fluorescence, % of fluorescein control” value is -0.0632% [at 95.7 µM].

For `O=C(OC1CCCCC1)c1ccccc1C(=O)OC1CCCCC1`, the “fluorescence, % of fluorescein control” value was 0.0015% [at 95.7 µM]. With `O=S(=O)(Cl)c1ccccc1`, the “fluorescence, % of fluorescein control” value is -0.133%. Same read-out and setting: as for `O=C(C(Cl)(Cl)Cl)C(Cl)(Cl)Cl`, the figure is 0.0234% [at 95.7 µM]; as for `C=CCCl`, 0.0185% [at 95.7 µM]. On the same count and under the same terms, as for `COc1nn(C(=O)NS(=O)(=O)c2ccccc2OC(F)(F)F)c(=O)n1C`, the figure is -0.0453%; as for `BrCC(Br)C1CCC(Br)C(Br)C1` (stereo not given), 0.0055%; as for `CCCCC(CC)COP(=O)(Oc1ccccc1)Oc1ccccc1` (stereo not given), -0.013%. As to `CC(=O)NC1CCSC1=O` (stereo not given), the compound was classed as inactive. Turning to `C(=NC1CCCCC1)=NC1CCCCC1`, the outcome was inactive. With `COc1c(C(C)(C)C)cc([N+](=O)[O-])c(C)c1[N+](=O)[O-]`, the “fluorescence, % of fluorescein control” value was 0.0171%.

With `NCC(CC(=O)O)c1ccc(Cl)cc1` (stereo not given), the “fluorescence, % of fluorescein control” value is 0.0305% [at 46 µM]. For `O=C1c2ccccc2C(=O)C1C(=O)C(c1ccccc1)c1ccccc1`, the “fluorescence, % of fluorescein control” value was 0.0267% [at 46 µM]. Same read-out and setting: as for `II`, the figure is -0.0025%; as for `CC(C)(Cl)[N+](=O)[O-]`, 0.0207%.

For `COCC(C)N(C(=O)CCl)c1c(C)csc1C` (stereo not given), the result was inactive. With `CCOS(C)(=O)=O`, the “fluorescence, % of fluorescein control” value is -0.0228% [at 95.7 µM]. Same read-out and setting: as for `CN(C)c1ccc(N(C)C)cc1`, the figure is 0.457%. `CCCCNP(N)(N)=S`: the “fluorescence, % of fluorescein control” value was -0.0201%. The same measure, in the same setting: as for `Nc1ccc(N=Nc2ccc(-c3ccc(N=Nc4c(S(=O)(=O)O)cc5cc(S(=O)(=O)O)c(N=Nc6ccccc6)c(O)c5c4N)cc3)cc2)c(N)c1`, the figure is 0.104%; as for `COC(=O)c1cncn1C(C)c1ccccc1` (stereo not given), -0.0449% [at 46 µM]. On to `[CH3][Sn]([CH3])([Cl])[Cl]`, for which the compound was classed as inactive.

For the compound `ClC=C(Cl)Cl`, the result was inactive. Regarding `Cc1ccccc1CCl`, the “fluorescence, % of fluorescein control” value is 0.0597%. `O=S(=O)(O)C(F)(F)C(F)(F)C(F)(F)C(F)(F)F`: the “fluorescence, % of fluorescein control” value was -0.159% [at 95.7 µM]. On to `CC(O)(CS(=O)(=O)c1ccc(F)cc1)C(=O)Nc1ccc(C#N)c(C(F)(F)F)c1` (stereo not given), for which the compound was classed as inactive. For the compound `COP(=S)(OC)Oc1cc(Cl)c(I)cc1Cl`, the “fluorescence, % of fluorescein control” value was -0.0354%. On the same count and under the same terms, as for `CCCC(Cn1cncn1)c1ccc(Cl)cc1Cl` (stereo not given), the figure is -0.124%.

In the case of `CCC(COC(=O)c1cc(OC)c(OC)c(OC)c1)(c1ccccc1)N(C)C` (stereo not given), the “fluorescence, % of fluorescein control” value is -0.0664% [at 46 µM].
